The source made the active and inactive calls.
How the values were obtained:
[1] = tested on: Human papillomavirus type 1a protein E7 (residues 44-93); assay: HPV1a E7 fragment binders on microarrays, primary screen, biochemical, small-molecule microarray, residues 44-93, 635 nm fluorescence (AID 1108); conditions: small-molecule microarray binding, fluorescence 635 nm; higher = more signal;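 further: E7 fragment applied at 1 µg/mL in TBST for 1 h at 4 C; score combines spot fluorescence with its signal to noise ratio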
[2] = modulators of HCV replicon luciferase signal, primary screen, HCV replication inhibitor project, Huh7 cells, luciferase reporter (AID 1109); conditions: 48 h, higher = more signal;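 further: huh7 hepatoma cells harbouring a luciferase neomycin HCV replicon reporter; luciferase luminescence as measure of HCV replicon replication; test concentration not given here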
[3] = target: Left-right determination factor 2 (Homo sapiens) (UniProt O00292); assay: LEFTY2 binders on small-molecule microarrays, primary screen, biochemical, small-molecule microarray, 635 nm fluorescence scan (AID 1110); conditions: LEFTY2 binding, higher = more signal
Left-right determination factor 2 (Homo sapiens), sequence (O00292 whole entry, looked up): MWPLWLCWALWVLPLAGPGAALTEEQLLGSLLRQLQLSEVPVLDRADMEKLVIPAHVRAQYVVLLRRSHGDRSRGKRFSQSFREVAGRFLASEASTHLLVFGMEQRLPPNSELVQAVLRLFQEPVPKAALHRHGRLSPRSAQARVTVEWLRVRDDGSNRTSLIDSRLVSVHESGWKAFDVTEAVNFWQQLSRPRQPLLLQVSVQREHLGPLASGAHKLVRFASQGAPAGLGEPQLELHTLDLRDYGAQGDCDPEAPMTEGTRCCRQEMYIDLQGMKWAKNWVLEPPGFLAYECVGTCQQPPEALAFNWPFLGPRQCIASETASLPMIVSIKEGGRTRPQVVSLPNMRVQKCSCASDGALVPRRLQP

[4] = target: Calmodulin-1 (Homo sapiens) (UniProt P0DP23); assay: CALM1 binders on microarrays, EGTA buffer, profiling panel, biochemical, small-molecule microarray, Cy5-labelled CALM1 (AID 1111); conditions: Cy5-CALM1 binding fluorescence, higher = more signal;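 further: labelled calmodulin applied in Tris saline Tween buffer holding calcium plus EGTA and DTT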
[5] = target: Calmodulin-1 (Homo sapiens) (UniProt P0DP23); assay: calcium-bound CALM1 binders on microarrays, profiling panel, artefact control for SMM control-protein annotation, biochemical, small-molecule microarray, Cy5-labelled CALM1, plus calcium (AID 1112); conditions: Cy5-CALM1 binding fluorescence, higher = more signal;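 further: score merges spot fluorescence with signal to noise from triplicate slides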
[6] = small-molecule microarray binders of probe aWnt5a, primary screen, biochemical, biotinylated probe, 635/667 nm fluorescence (AID 1113); conditions: higher = more signal;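 further: score merges 667 nm fluorescence intensity with signal-to-noise per printed feature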
[7] = small-molecule microarray binders of probe aShh, primary screen, biochemical, biotinylated probe, 635/667 nm fluorescence (AID 1114); conditions: higher = more signal;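 further: probe is biotin-labelled aShh protein from a stem cell growth factor screen; measures binding of labelled protein to compounds printed on the slide; score merges feature fluorescence at 667 nm with signal-to-noise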
[8] = small-molecule microarray binders of probe aNog, primary screen, biochemical, biotinylated probe, 635/667 nm fluorescence (AID 1115); conditions: higher = more signal;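 further: probe is biotinylated aNog protein used at 0.15 µg/mL for 1 h at 4 C; z-score combines 667 nm fluorescence of each spot with its signal to noise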
[9] = target: Torsin-1A-interacting protein 1 (Homo sapiens) (UniProt Q5JTV8); assay: LAP1 binders from COS7 cell lysate, primary screen, small-molecule microarray, 635/667 nm fluorescence (AID 1116); conditions: COS7-hLAP1 lysate binding, 635 nm fluorescence, higher = more signal
Torsin-1A-interacting protein 1 (Homo sapiens), sequence (Q5JTV8 whole entry, looked up): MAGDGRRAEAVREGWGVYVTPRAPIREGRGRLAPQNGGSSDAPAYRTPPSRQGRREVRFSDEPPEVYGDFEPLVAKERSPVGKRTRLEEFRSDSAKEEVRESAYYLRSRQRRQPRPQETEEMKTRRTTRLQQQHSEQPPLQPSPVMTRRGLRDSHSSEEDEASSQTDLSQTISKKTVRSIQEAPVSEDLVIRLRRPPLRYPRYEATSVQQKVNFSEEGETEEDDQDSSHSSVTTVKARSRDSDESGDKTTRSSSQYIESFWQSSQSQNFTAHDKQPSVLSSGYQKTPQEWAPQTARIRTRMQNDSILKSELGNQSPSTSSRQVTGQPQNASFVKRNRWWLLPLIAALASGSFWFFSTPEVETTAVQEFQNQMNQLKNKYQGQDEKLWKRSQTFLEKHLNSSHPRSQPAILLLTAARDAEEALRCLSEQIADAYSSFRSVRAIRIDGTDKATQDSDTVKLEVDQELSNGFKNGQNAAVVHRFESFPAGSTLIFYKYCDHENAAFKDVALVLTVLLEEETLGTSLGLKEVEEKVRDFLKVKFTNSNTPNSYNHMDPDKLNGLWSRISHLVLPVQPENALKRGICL

[10] = target: Alpha-bungarotoxin (Bungarus multicinctus) (UniProt P60615); assay: alpha-bungarotoxin binders on microarray, profiling panel, artefact control for SMM control protein annotation, biochemical, small-molecule microarray, Alexa647 label, 635/667 nm fluorescence (AID 1117); conditions: alpha-BTX-A647 binding fluorescence, higher = more signal
Alpha-bungarotoxin (Bungarus multicinctus), sequence (P60615 whole entry, looked up): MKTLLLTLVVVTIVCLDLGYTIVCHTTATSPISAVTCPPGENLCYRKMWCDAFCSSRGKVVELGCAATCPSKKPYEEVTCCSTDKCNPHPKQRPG

[11] = target: Albumin (Bos taurus) (UniProt P02769); assay: bovine serum albumin binders on microarray, profiling panel, artefact control for SMM control protein annotation, biochemical, small-molecule microarray, Alexa647 label, 635/667 nm fluorescence (AID 1118); conditions: BSA-A647 binding, fluorescence 635 nm, higher = more signal;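 further: score merges 667 nm emission intensity and signal-to-noise per printed compound spot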
Albumin (Bos taurus), sequence (P02769 whole entry, looked up): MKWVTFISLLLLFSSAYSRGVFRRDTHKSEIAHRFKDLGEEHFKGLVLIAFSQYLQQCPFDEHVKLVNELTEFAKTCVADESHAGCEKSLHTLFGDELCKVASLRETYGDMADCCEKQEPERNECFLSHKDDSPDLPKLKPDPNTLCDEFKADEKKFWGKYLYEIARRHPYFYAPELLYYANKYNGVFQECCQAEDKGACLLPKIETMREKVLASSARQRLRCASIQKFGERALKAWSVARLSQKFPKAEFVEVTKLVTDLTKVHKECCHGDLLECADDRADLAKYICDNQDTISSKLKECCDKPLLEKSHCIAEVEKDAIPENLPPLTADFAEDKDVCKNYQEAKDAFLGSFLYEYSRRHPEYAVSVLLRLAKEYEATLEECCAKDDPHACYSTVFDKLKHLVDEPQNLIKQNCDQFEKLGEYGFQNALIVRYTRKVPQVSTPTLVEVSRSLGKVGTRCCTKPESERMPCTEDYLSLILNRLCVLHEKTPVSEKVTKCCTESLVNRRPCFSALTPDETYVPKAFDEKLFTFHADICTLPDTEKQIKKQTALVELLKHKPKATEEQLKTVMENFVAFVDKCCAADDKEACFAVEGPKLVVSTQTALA

[12] = small-molecule microarray binders of probe aXIP, primary screen, biochemical, NeuroSMM set, 635/667 nm fluorescence (AID 1119); conditions: higher = more signal, called active from +8 up or from −8 down;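 further: probe is the protein aXip251-270 applied at 1 µg/mL to compound-printed slides; binding of probe to printed compounds measured as 667 nm fluorescence plus signal to noise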
[13] = small-molecule binders of probe aNOTCH3, primary screen, biochemical, small-molecule microarray, 635/667 nm fluorescence (AID 1120); conditions: higher = more signal;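 further: probe is a biotin-tagged antibody raised against NOTCH3 rather than NOTCH3 protein; score merges spot fluorescence near 667 nm with spot signal to noise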
[14] = small-molecule binders of probe aNOTCH2, primary screen, biochemical, small-molecule microarray, 635/667 nm fluorescence (AID 1121); conditions: higher = more signal;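 further: score merges feature fluorescence read at 667 nm with its signal to noise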
[15] = target: Carbonic anhydrase 2 (Homo sapiens) (UniProt P00918); assay: CAII small-molecule binders, profiling panel, biochemical, small-molecule microarray, Alexa647-labelled CAII (AID 1122); conditions: CAII-A647 binding fluorescence, higher = more signal
[16] = COS7 lysate on small-molecule microarray, probe aHis, 635 nm (AID 1123); conditions: COS7 cell lysate, fluorescence, higher = more signal;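 further: z-score combines 667nm fluorescence intensity with signal-to-noise per printed compound spot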
[17] = compound binding in COS7 lysate, probe aLAP1, primary screen, cell lysate, small-molecule microarray (AID 1124); conditions: probe aLAP1, fluorescence, higher = more signal;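 further: lysate comes from COS7 cells expressing LAP1 and is applied at 0.3 µg/mL; score merges spot fluorescence near 667 nm with signal-to-noise over triplicate slides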
[18] = tested on: Sam68 (KHDRBS1); assay: Sam68 small-molecule binders, primary screen, biochemical, small-molecule microarray, 635 nm fluorescence (AID 1125); conditions: small-molecule microarray binding, higher = more signal;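 further: score merges 667 nm channel intensity with signal to noise over triplicate slides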
[19] = tested on: Chordin-like protein 2 (CHRDL2); assay: CHRDL2 small-molecule binders, primary screen, biochemical, small-molecule microarray, 635 nm fluorescence (AID 1126); conditions: small-molecule microarray binding, fluorescence 635 nm; higher = more signal;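 further: printed compound slides probed with Chrdl2 protein at 4 µg/mL for 1 h at 4 C; score merges 667 nm emission intensity with signal to noise over three replicate slides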
[20] = target: Concanavalin-A (Canavalia ensiformis) (UniProt P02866); assay: ConA small-molecule binders, primary screen, artefact control for SMM control protein annotation, biochemical, small-molecule microarray, Alexa647 label, 635 nm (AID 1127); conditions: ConA-A647 binding fluorescence, higher = more signal;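 further: z combines 667 nm emission intensity with signal-to-noise across three replicate slides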
Concanavalin-A (Canavalia ensiformis), sequence (P02866 whole entry, looked up): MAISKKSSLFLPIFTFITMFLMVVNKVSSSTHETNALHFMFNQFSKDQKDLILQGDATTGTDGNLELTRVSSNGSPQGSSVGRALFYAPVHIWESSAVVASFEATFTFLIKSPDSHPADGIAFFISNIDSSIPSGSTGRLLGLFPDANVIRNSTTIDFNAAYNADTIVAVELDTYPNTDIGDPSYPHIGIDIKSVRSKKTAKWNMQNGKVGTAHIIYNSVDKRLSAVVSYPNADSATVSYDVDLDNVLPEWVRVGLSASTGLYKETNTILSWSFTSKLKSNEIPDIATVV

Row | Compound | composite z-score [1] | z-score [2] | composite z-score [3] | composite z-score [4] | composite z-score [5] | composite z-score [6] | composite z-score [7] | composite z-score [8] | composite z-score [9] | composite z-score [10] | composite z-score [11] | composite Z-score [12] | composite z-score [13] | composite z-score [14] | composite z-score [15] | composite z-score [16] | composite z-score [17] | composite z-score [18] | composite z-score [19] | composite z-score [20]
1 | COCCOC(=O)N1C(=O)[C@@]2(c3cc(C#Cc4ccc(OC)cc4)ccc31)[C@H](C(N)=O)[C@H]1C(=O)O[C@H](c3ccccc3)[C@H](c3ccccc3)N1[C@@H]2c1ccc(O)cc1 | -0.426 | -1.01 | -1.58 | -0.844 | 0.247 | 0.0243 | -0.487 | 0.909 | 0.127 | -1.05 | -1.62 | 0.0064 (inactive) | 0.319 | -0.0125 | 0.0424 | -0.304 | 0.0413 | -0.986 | -1.71 | -1.67
2 | CC(C)(C)OC(=O)CC[C@@]1(C(=O)NCC(O)CO)N=C(c2ccc(OCCCO)cc2)O[C@@H]1c1ccccc1 (stereo not given in full) | 1.36 | 0.821 | -0.452 | -0.0155 | 0.924 | -0.0685 | 0.223 | 0.487 | 3.12 | 1.04 | 1.01 | 0.595 (inactive) | 0.178 | -0.0896 | 0.892 | 3.67 | 1.34 | 0.965 | -1.65 | 0.537
3 | C=CCC(OC(C)=O)[C@@H]1[C@@H](N(Cc2ccc(-c3cccc(C(F)(F)F)c3)o2)C(=O)c2ccc(C)cc2)c2cc(OCCCO)ccc2N1C(=O)c1ccc2ccccc2n1 (stereo not given in full) | -0.172 | -0.462 | 0.435 | -0.619 | -0.253 | -0.0478 | 0.278 | 0.276 | -0.0885 | 1.31 | -0.706 | 0.936 (inactive) | 0.116 | -0.0255 | 0.053 | 0.163 | 0.497 | 0.0508 | 0.232 | -0.335
4 | NC(=O)NCC#Cc1ccc2c(c1)[C@]1(C(=O)N2)[C@H](C(=O)NC[C@H](O)c2ccccc2)[C@H]2C(=O)O[C@H](c3ccccc3)[C@H](c3ccccc3)N2[C@@H]1c1ccccc1OCCO | 1.41 | -1.49 | -0.914 | 0.103 | -0.134 | -0.139 | -0.301 | 0.665 | 0.433 | 3.26 | 0.308 | 0.15 (inactive) | -0.0003 | -0.164 | 0.539 | 1.54 | 0.564 | 0.854 | -0.769 | 0.913
5 | Cc1ccc(S[C@]2(C(=O)NCCN3CCOCC3)CC(=O)N(C3CCCCC3)[C@@H]2c2ccc(CO)cc2)cc1 | 1.29 | -1.82 | -0.55 | 1.06 | -0.39 | -0.0685 | -0.186 | 0.0373 | 0.347 | 0.711 | 0.869 | 0.562 (inactive) | 0.0525 | -0.0621 | 0.617 | 1.83 | 0.437 | 1.16 | -0.179 | 1.07
6 | Cc1ccc(N2C(=O)c3ccccc3[C@@H](C(=O)NCC(C)C)[C@@H]2c2ccc(CO)cc2)nc1 | -0.369 | -0.216 | -1.31 | -0.617 | -0.259 | -0.176 | -0.0709 | -0.518 | 0.219 | -0.688 | -0.795 | -0.204 (inactive) | -0.465 | -0.166 | 0.806 | 0.121 | 0.474 | -0.205 | -0.323 | -0.418
7 | [N-]=[N+]=NCc1ccccc1C[C@]1(C(=O)NCCN2CCOCC2)N=C(c2ccc(OCCCO)cc2)O[C@H]1c1ccccc1CN=[N+]=[N-] | 1.43 | -3.91 | 0.278 | 0.86 | 0.368 | -0.124 | -0.146 | -0.158 | 1.59 | 1.28 | 0.825 | -0.0191 (inactive) | 0.399 | -0.0474 | 0.337 | -0.827 | 0.736 | 1.13 | -0.0255 | 1.05
8 | C=CC[C@@]1(C(=O)NCc2ccccc2)N=C(c2ccc(OCCCO)cc2)O[C@@H]1c1ccccc1CN=[N+]=[N-] | 1.41 | -2.31 | -0.511 | 1.13 | 0.429 | 0.0676 | 0.448 | 0.622 | 1.1 | 1.28 | 0.889 | 1.01 (inactive) | 0.525 | 0.117 | 0.721 | 2.95 | 0.88 | 1.26 | -0.58 | 1.03
9 | O=C(NCC(O)CO)[C@@]1(Cc2ccccc2)N=C(c2ccc(OCCCO)cc2)O[C@H]1c1ccccc1 (stereo not given in full) | 0.546 | -0.99 | -1.13 | 2.01 | 1.36 | -0.241 | 0.334 | -0.57 | 2.48 | 1.77 | 0.944 | 0.805 (inactive) | 0.331 | 0.257 | 0.852 | 2.83 | 1.01 | 1.24 | -1.34 | 0.785
10 | CCCC[C@H]1C[C@@H]1[C@@H]1N(P(=O)(c2ccccc2)c2ccccc2)[C@](CO)(c2ccccc2)CC12CC2 | 0.992 | -2.4 | -1.58 | 1.85 | 1.08 | 0.188 | 0.562 | 1.75 | 0.0187 | -0.0785 | 0.914 | -0.0435 (inactive) | 0.112 | 0.281 | 0.285 | 2.17 | -0.384 | 0.255 | -1.39 | 0.558
11 | O=S(=O)(NCCCO)c1ccc(Br)cc1 | 0.54 | -0.164 | 0.548 | 0.873 | 0.698 | 0.0251 | -0.138 | -0.122 | 0.365 | 0.284 | 0.45 | -0.854 (inactive) | -0.0414 | -0.057 | 0.62 | 0.0505 | 0.337 | 0.522 | 0.678 | 0.397

Reference: PubChem BioAssay
